CBX7 AlphaScr = inhibitors of human CBX7 binding to H3K27me3 peptide | O95931 | AlphaScreen His6-CBX7 / biotin-H3K27me3 peptide binding; active compounds read low | normalised signal (fraction of DMSO) (concentration not given with the values) | 1.1% of 66,000 active; in the data active = normalised signal below about 0.5
Target sequence (O95931 whole entry, looked up): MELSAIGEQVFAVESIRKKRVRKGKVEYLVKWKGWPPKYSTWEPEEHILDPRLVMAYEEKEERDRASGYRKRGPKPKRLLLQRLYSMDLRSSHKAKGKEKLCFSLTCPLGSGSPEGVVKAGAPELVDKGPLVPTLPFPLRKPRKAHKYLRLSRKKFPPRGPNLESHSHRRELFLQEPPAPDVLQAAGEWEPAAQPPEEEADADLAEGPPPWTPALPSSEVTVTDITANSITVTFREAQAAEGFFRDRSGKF
Numbers stand for hits; n = inactive; ! = not confirmed by another sample. This excerpt belongs to a sample that is enriched for hits.

SMILES	CBX7 AlphaScr
COc1ccc(-c2cc3ccccc3n2CC(O)CN2CCCCC2)cc1 (centres undefined)	n
Cc1nnc(NC(=O)c2ccc(S(=O)(=O)N(C)C)cc2)o1	0.012
Cc1nonc1N(Cc1ccc(F)cc1)S(=O)(=O)c1ccccc1	n
CC(=O)c1cccc(Nc2nc(-c3ccccn3)cs2)c1	0.38
Cc1cccc(-c2cc(C(=O)NCCCN(C)C)c3ccccc3n2)c1	n
CCOc1ccccc1-n1c(CCC(=O)O)ccc1-c1cccs1	n
CCN(CC)S(=O)(=O)c1ccc(C(=O)Nc2nnc(-c3ccccc3Cl)o2)cc1	n
Cc1cccc(OCCn2c(=N)n(CCO)c3ccccc32)c1	n
Cc1ccccc1Nc1c(-c2ccccn2)nc2ccc(Br)cn12	n
Cc1cc(N2CCC(C)CC2)nc2ccc(NC(=O)CCC(=O)N3CCCCCC3)cc12	n
O=C(CCc1cn(Cc2ccccc2)c2ccccc12)NCc1ccccc1Cl	0.49
COC(=O)Cc1nc(Nc2ccc(C)cc2)c2c3c(sc2n1)CCCC3	n
O=C(Nc1nc(-c2ccc(Cl)cc2)cs1)c1ccc2c(c1)OCO2	n
Cc1cc(CN2CCOCC2)c(C)cc1O	n
COc1cccc(-c2nc(-c3ccsc3)c(-c3ccccc3)[nH]2)c1OC	n
Cc1ccc2nc(-c3ccncc3)c(NC3CCCC3)n2c1	n
O=C(NC1CCCCC1)N1CCN(c2ccc(C(F)(F)F)cn2)CC1	n
CCOc1ccc(NC(=O)c2sc3ncn(CC(=O)N4CCCCC4C)c(=O)c3c2C)cc1 (centres undefined)	n
Cc1csc2nc(CCN3C(=O)c4ccccc4C3=O)cn12	n
N#Cc1nc(COc2ccccc2Cl)oc1N1CCCCCC1	n
COc1ccc(C2=NN(CCC(=O)NCc3ccccc3Cl)C(=O)CC2)cc1	n
CCOc1ccc(NC2c3ccccc3C(=O)N2c2cccnc2)cc1 (centres undefined)	n
Clc1ccc(-c2cc(-c3nc(-c4ccncc4)no3)c3ccccc3n2)cc1	n
CCCCCc1ccc(-c2ccc(C(=O)Nc3ccc(C)c(Cl)c3)cc2)nc1	n
CC(C)Oc1ccc(C(=O)Nc2ccc(S(=O)(=O)N3CCCCC3c3cccnc3)cc2)cc1 (centres undefined)	n
SMILES	CBX7 AlphaScr
CC1(C)CC(=O)c2sc(NC(=O)c3cccc(Oc4ccccc4)c3)nc2C1	n
O=C(CSc1nnc(CNC(=O)c2ccccc2F)o1)Nc1ccccc1	n
CN(Cc1ccccc1)C(=O)c1ccc2c(c1)N(Cc1ccccc1)C(=O)c1ccccc1S2(=O)=O	n
NS(=O)(=O)c1ccc(NC(=O)c2cnc3sccn3c2=O)cc1	n
CCC1CCCCN1S(=O)(=O)c1ccc(C(=O)Nc2nnc(-c3cccs3)o2)cc1 (centres undefined)	n
COC(=O)c1c[nH]n2c(NC3CCCC3)c(-c3cccc(C)c3)nc12	n
Cn1cnc(S(=O)(=O)NCc2ccccc2)c1	n
O=C1c2cccnc2C(Nc2ccc(Cl)cc2)N1Cc1ccc(F)cc1 (centres undefined)	0.372
CCN1C(=O)c2ccccc2S(=O)c2ccc(C(=O)N3CCN(c4ccccn4)CC3)cc21 (centres undefined)	n
c1ccc(-c2csc(Nc3ccc4c(c3)OCO4)n2)cc1	0.37!
Cc1ccc2nsnc2c1NC(=O)c1ncn[nH]1	0.452
N#Cc1nc(COc2ccccc2)oc1N1CCCCC1	n
CCOC(=O)c1ccc(N2C(=O)C3C4C=CC(C4)C3(C)C2=O)cc1 (centres undefined)	n
Cn1c(CNc2ccccc2O)nc2ccccc21	0.46
Cc1cc(C)n(-c2nc3ccccc3nc2Nc2ccc(F)cc2)n1	n
CCN1C(=O)CSc2ccc(C(=O)NCCC3=CCCCC3)cc21	n
Cc1ccc(NC(=O)C2(N(C)C(=O)Cc3nc(N)n[nH]3)CCCCC2)cc1	n
COc1ccc(C(NC(=O)CC(C)C)c2ccc3cccnc3c2O)cc1OC (centres undefined)	0.061
O=C(CCc1ccccc1)NC(c1ccc(Cl)cc1)c1ccc2cccnc2c1O (centres undefined)	n
Cc1ccc(-n2cc(C(=O)Nc3ccc(F)cc3)c3ccccc3c2=O)cc1C	n
CCOc1ccc(NC(=O)c2cnc(Nc3ccc(OC)cc3)c3ccccc23)cc1	n
Cc1nc(C)c(-c2csc(Nc3ccccc3)n2)s1	0.481
CCOC(=O)c1cnc2c(Cl)cccc2c1NCc1ccccc1	n
Cc1ccc(Cl)cc1N1CCN(C(=O)c2cnn(-c3ccccc3)c2-n2cccc2)CC1	n
CCOc1ccccc1CNC(=O)CCCc1cn(C)c2ccccc12	0.381
CC(NC(=O)c1cc2c(s1)CSC2)c1ccccc1 (centres undefined)	n
CCn1cnc2cc(NCc3ccc(OC)cc3OC)ccc21	n
COc1ccc(-c2c(C)nn3c(NCc4ccccn4)cc(C)nc23)cc1OC	0.394
COc1ccc(CNC(=O)c2nc(-c3cccc(C)c3)oc2C)cc1	n
Cc1c(Cl)cccc1Nc1nc(-c2cccs2)cs1	n

Screening data from PubChem BioAssay.
